FMDV inh = blocks foot and mouth disease virus. FMDV antiviral cell-based qHTS. Potency, µM (series often up to 57.9 µM), without a hit: at the top dose activity change, negative = inhibition, hits mostly inhibitors. 1.2% of 410,000 active. AID 1159524; calls by dose curve; tested in HEK293T cells; note: read-out not given here; potency is the fitted concentration of half-maximal effect; % is set by controls: 0 for no effect and ±100 for the full control effect; nearly all actives have a fitted effect of over 45% in size
HCV inh = inhibitors of hepatitis C virus infection; Huh7.5.1 HCVcc-Cre infection, luciferase reporter, 44 h; Potency, µM (doses to about 41.8 µM), inactives show top-dose activity change, negative = inhibition, usual class: inhibitors; 3.4% of 340,000 active; AID 651820; active = well fitted inhibition curve with a large enough effect; inconclusive = small, poorly fitted or top-dose-only effect, or another doubt; inactive = no such curve, though single readings can be large or run the other way; note: potency is the fitted concentration of half-maximal effect; % is set by controls: 0 for no effect and ±100 for the full control effect
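HCVcc-Cre virus at an moi near 0.5 was added right after compound to cells cultured 4 h from seeding (1,000 cells/well). Luciferase activity was determined 44 h later, 15 min after substrate addition at RT.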
LASV entry inh = blocks Lassa virus binding to or entry into cells | Potency, µM (top dose mostly 37.9 µM), for inactives: at the top dose activity change, negative = inhibition, usual class: inhibitors | Lassa virus pseudotype entry inhibition, cell reporter | 1.2% of 300,000 active; calls by dose curve; tested in HEK293 cells; note: potency is the fitted concentration of half-maximal effect; % is set by controls: 0 for no effect and ±100 for the full control effect; nearly all actives have a fitted effect of over 50% in size
CHX counter = counter-screen for Shiga toxin inhibitors: cycloheximide protein synthesis inhibition. cell reporter, cycloheximide protein synthesis inhibition counterscreen. max response, %. AID 2314. 12% of 300,000 active; in the data active = max response mostly above about 13%, no sharp cut-off; inactive = mostly below about 14%; note: read at 38.3 µM for the half of the compounds with a filed dose; 0% is about no effect
Shiga toxin inh = Shiga toxin inhibition | inhibition, % at 38.7 µM | AID 2315 | Vero cells, Shiga toxin protein synthesis inhibition reporter | 9.2% of 290,000 active; in the data active = inhibition mostly above about 28%, no sharp cut-off; inactive = mostly below about 43%; note: 0% is about no effect
Marburg entry inh = blocks Marburg virus binding to or entry into cells; Marburg virus pseudotyped entry inhibition, cell reporter; Potency, µM (top dose mostly 37.8 µM), inactives show top-dose activity change, negative = inhibition, actives largely listed as inhibitors; 1.8% of 300,000 active; AID 540276; calls by dose curve; tested in HEK293 cells; note: potency is the fitted concentration of half-maximal effect; % is set by controls: 0 for no effect and ±100 for the full control effect
Active calls of the source: *; u = inconclusive; x = no result shown; [ ] = dose if it differs, or a comment. The list is not random: actives were taken first. Their share in the collection is about 13%.

SMILES | FMDV inh | HCV inh | LASV entry inh | CHX counter | Shiga toxin inh | Marburg entry inh
COC(=O)C[C@@H]1C=C[C@@H](NC(=O)Nc2cccc(F)c2)[C@@H](CO)O1 | -5% | x | x | x | x | x
Cc1ccc(-c2nnn(CC(=O)N3CCCCC3)n2)o1 | 0% | 19% | x | 18* | 71* | x
CN(C)C(=O)c1ccc2c(c1)n(C)c(=O)n2C | 12% | 9% | -5% | -1 | -9 | 11%
COc1cc(/C=N/OCC(=O)Nc2cc(C)cc(C)c2)ccc1OCc1ccc(Cl)cc1 | 24% | u | u | 92* | 107* | u
CSc1cccc(NC(=S)N2CCC(N(C)C3CCCCC3)CC2)c1 | -19% | -26% | -32% | -2 | -2 | -18%[46.1 µM]
CC(C)(C)C(=O)CSc1ncccn1 | -15% | 17% | u | 9 | -2 | 21%[46.1 µM]
O=C(COc1cc(F)ccc1[N+](=O)[O-])NCCN1C(=O)CSC1=O | -26% | -10% | -9% | x | x | u
CC(=NCCc1ccccc1)c1c(O)n(C)c(=O)n(C)c1=O | -26% | 16% | 8%[46.1 µM] | -1 | 9 | -8%[46.1 µM]
CC(C)=CCC[C@@](C)(O)[C@H]1CC=C(C)CC1 | -9% | x | x | x | x | x
COc1cccc(NC(=O)c2ccc(NC(=O)C(C)(C)C)cc2)c1 | -28% | u | 0% | 54* | 56* | u
COc1cc(C)cc2oc(=O)c(CC(=O)N3CCN(C(=O)C4COc5ccccc5O4)CC3)c(C)c12 (stereo not drawn) | -20% | 10µM* | x | -10 | 2 | x
O=C(CSc1ncn[nH]1)Nc1ccc2c(c1)OCCO2 | 32% | 1% | 22% | 14 | 21 | 0%
Fc1ccc(NC(=S)N2CCCC2)cc1Cl | 0% | -6% | -1% | -2 | -15 | u
CCc1cc(C(c2cccc(OC)c2)N2CCOCC2)c(NC(=O)c2ccccc2)s1 (stereo not drawn) | -25% | u | -29% | 38* | 61 | 17%
O=C(Nc1nc(-c2ccncc2)cs1)c1ccc(F)cc1 | -2% | -5% | x | 6 | -6 | x
Cn1c(SCc2ccccc2Cl)nc(=O)c2c1NC(=O)CC2c1cc(F)ccc1F (stereo not drawn) | -9% | x | -9%[46.1 µM] | x | x | 4%[46.1 µM]
Cc1cccc(Cn2c(=O)c3c(nc4n3CCCN4Cc3ccccc3)n(C)c2=O)c1 | u | 11µM* | -32% | -3 | -1 | u
CCOC(=O)N1CCN(C(=O)c2cc3c(-c4cccc(OC)c4)nn(C)c3s2)CC1 | u | 8.9µM* | u | 0 | 45 | u
Cc1cc(NC(=O)c2cc3ccccc3o2)cc(C)c1OCC(=O)N1CCOCC1 | x | u | u | 9 | 7 | u
CC(=O)NC(C)c1ccc(C(=O)CSc2nnc(C3CC3)n2C2CC2)cc1 (stereo not drawn) | -20% | 2% | x | x | x | x
O=C(NC1CCCCC1)c1cc(-c2ccc(O)cc2)on1 | 37% | 5% | -20%[46.1 µM] | 33* | 71* | 6%[46.1 µM]
Cc1ccc(N2CCN(c3ccc(C)cc3)C2c2cccnc2)cc1 | x | u | u | 19* | 38 | u
Brc1ccc2c(c1)C(OC1CN3CCC1CC3)c1ccccc1CS2 (stereo not drawn) | -11% | 32µM* | u | -8 | -22 | 4µM*
C#CCNC(=O)c1cc2sccc2n1C | 15% | 10% | x | 13 | -18 | x
CC(NC(=O)c1ccco1)C(c1cccs1)N1CCN(c2ccccc2)CC1 (stereo not drawn) | -16% | -17% | x | -2 | -6 | x
SMILES | FMDV inh | HCV inh | LASV entry inh | CHX counter | Shiga toxin inh | Marburg entry inh
CCc1ccc(CNc2ncnc3c2nc2n3CCCC2)cc1 | -17% | x | 4%[46.1 µM] | x | x | x
O=C(CSc1ncn[nH]1)c1ccc2c(c1)OCO2 | 29% | 5% | 14% | 14* | 30 | u
CCOC(=O)c1c(C)[nH]c(C(=O)C(Cc2ccccc2)N(C)C)c1C (stereo not drawn) | 14% | -4% | 22% | 20* | 34 | u
O=C(Nc1ccc2c(c1)C(=O)N(CC1CCCO1)C2=O)c1cccc(Br)c1 (stereo not drawn) | -7% | u | u | 25* | 115* | 23%
Cc1ccccc1NC(=O)c1cc2ccccn2n1 | 18% | u | x | 52* | 67* | x
O=C(Nc1cccc(O)c1)N1CCOCC1 | 11% | 4% | -7% | 6 | 21 | 9%
Nc1nc(-c2ccccc2)nc2sc3c(c12)CCCC3 | -6% | u | u | 53* | 124* | u
CC(OC(=O)c1cc2sccc2n1C)C(=O)NC(C)(C)C (stereo not drawn) | -22% | 10µM* | x | -1 | -3 | x
Cc1ccc(NC(=O)Cn2cnc3sc(C(=O)NCCN(C)C)c(C)c3c2=O)cc1Cl | x | 10µM* | x | -2 | -4 | x
COc1cc(C(=O)N/N=C/c2ccc(OC(=O)c3ccccc3)c(OC)c2)ccc1O | u | 7% | -26% | 6 | -4 | 19%
Cc1occc1C(=O)Nc1ccc2ccccc2c1 | 49% | -13% | u | 43* | 113* | u
CCC(=O)NC(=S)Nc1ccc(N2CCOCC2)cc1 | 41% | 2% | -1%[46.1 µM] | 28* | 96* | u
Cc1ccc(CS/C(Nc2ccccc2C)=C(\C#N)C(=O)NCc2ccco2)c(C)c1 | -27% | -5% | 3.7µM* | 66* | 91* | u
CC(C)(C)c1ccc(C(=O)CCCN2CCC(OC(c3ccccc3)c3ccccc3)CC2)cc1 | x | x | 5.2µM* | x | x | u
Nc1ccc(Cc2nc3cc4ccccc4cc3[nH]2)cc1 | x | -16% | 2.6µM* | 45* | 52* | u
CCCN1C(=O)COc2ccc(-c3n[nH]c(=O)c4ccccc34)cc21 | u | -23% | -2%[46.1 µM] | 13 | -6 | 10µM*
Nc1ccc(-c2nc3nc(N)nc(N)c3nc2-c2ccc(N)cc2)cc1 | 1% | -10% | u | 1 | -3 | u
CCOc1ccc2nc(N3CCCC(C(=O)Nc4ccc(OC)cc4)C3)sc2c1 (stereo not drawn) | -7% | x | x | x | x | u
CCC(=O)Nc1ccc(-c2ccc(N3CCC(C)CC3)nn2)cc1 | 18% | -10% | x | 29* | 76* | x
O=[N+]([O-])c1ccc(S(=O)(=O)NN=C2CCCCC2)cc1 | -5% | -10% | 1%[46.1 µM] | x | x | 12%[46.1 µM]
O=C(NCCc1ccccn1)c1ccc(OC2CCN(Cc3ccccn3)CC2)cc1 | 0% | -7% | x | 83* | 64* | x
CCC(=O)NCCc1nc2cc(NC(=O)c3ccccc3OC)ccc2n1C | x | 18% | -1% | 43* | 25 | 1%
CCN(CC)CCN(C(=O)/C=C/c1cccs1)c1nc2ccc(F)cc2s1 | 0% | u | x | 9 | 26 | x
N/C(Cc1ccc(Cl)cc1Cl)=N\OC(=O)c1ccccc1F | 18% | 4% | 14%[46.1 µM] | 53* | 75* | -12%[46.1 µM]
CC(=O)c1ccc(N2CCN(C(=O)c3cc4c(-c5ccccc5F)nn(C)c4s3)CC2)cc1 | u | 14µM* | x | -7 | -10 | x
O=C(Nc1cccc(C(=O)N2CCOCC2)c1)c1cncc(Br)c1 | 6% | u | -18% | 5 | -5 | -3%[46.1 µM]
CCOC(=O)C1CCN(C(=O)COC(=O)c2ccc3c(c2)C(=O)N(c2ccc(OCC)cc2)C3=O)CC1 | -27% | 7% | 9% | -1 | -1 | 2%
O=C(COC(=O)c1ccc2[nH]c3c(c2c1)CCCC3)Nc1ccc(Cl)cc1Cl | -18% | u | 5% | -1 | -6 | 8.9µM*
Nc1nc(Nc2ccc(Cl)cc2)nc(NCc2ccco2)c1[N+](=O)[O-] | 7% | u | -17% | 48* | 84* | u
